Morphology score and SARS-CoV-2 infection rate data for 56 compounds are collected here from the supplement of paper PMC13380429.

The test system of assay [1] is Vero E6 infected with SARS-CoV-2. The assay can be described thus: morphology score (similarity to uninfected cells); higher = more like uninfected cells. The following applies: 24 h.
The test system is the same in assay [2]. The assay can be described thus: SARS-CoV-2 infection rate relative to infected DMSO; higher = more infection, active = 60 or less. The conditions noted are these: 24 h.

In turn, `CCOc1ccc(Nc2nc(-c3c(C)nc4ccccn34)cs2)cc1` (0.833333 µM) came in with a morphology score in assay [1] of -0.00134. Moreover, in assay [2], the SARS-CoV-2 infection rate was 102% (inactive).
In turn, `N[C@@H](C(=O)O)c1nn[nH]n1` (racemic) [tetrazol-5-yl-glycine-(RS)] (10 µM) showed a morphology score in assay [1] of 0.03. Moreover, the SARS-CoV-2 infection rate in assay [2] is 98% (inactive).
The like results for `CN1CCN(c2ccc(Nc3ncc4cc(C#N)c(=O)n(C5CCCC5)c4n3)cc2)CC1` (0.833333 µM) were, in that order, 0.153 and 104% (inactive).
For the compound `CC(C)COc1ccc(CNC(=O)N(Cc2ccc(F)cc2)C2CCN(C)CC2)cc1` [pimavanserin] (10 µM), in assay [1], the morphology score amounted to 0.709. In addition, the SARS-CoV-2 infection rate in assay [2] was 23% (active).
On the same counts, the results for `O=C1Nc2ccccc2/C1=C1/Nc2ccccc2C1=O` [indirubin] (10 µM) are 0.173 and 99% (inactive).
The like results for `O=C(O)C1=C[C@@H](O)[C@@H](O)[C@H](O)C1` [shikimic-acid] (10 µM) were, in that order, 0.0235 and 108% (inactive).
The like results for `CON` [methoxyamine] (10 µM) were, in that order, 0.192 and 99% (inactive).
As to `CC(=O)/N=c1/sc(S(N)(=O)=O)nn1C` [methazolamide] (10 µM), the morphology score in assay [1] is -0.0286. For the same compound, in assay [2], the SARS-CoV-2 infection rate was 105% (inactive).
The like results for `N=C(N)NCCC[C@@H](N)C(=O)N[C@@H](CCCNC(=N)N)C(=O)N1CCC[C@H]1C(=O)N1C[C@H](O)C[C@H]1C(=O)NCC(=O)N[C@@H](Cc1cccs1)C(=O)N[C@@H](CO)C(=O)N1Cc2ccccc2C[C@@H]1C(=O)N1[C@H](C(=O)N[C@@H](CCCNC(=N)N)C(=O)O)C[C@@H]2CCCC[C@@H]21` [icatibant-acetate] (10 µM) were, in that order, 0.105 and 102% (inactive).
The like results for `O=C1CN=C(c2cccc(Br)c2)c2oc3ccccc3c2N1` (10 µM) were, in that order, 0.0252 and 95.5% (inactive).
As for `CC(=O)O[C@]1(C(C)=O)CC[C@H]2[C@@H]3C=C(C)C4=CC(=O)CC[C@]4(C)[C@H]3CC[C@@]21C` [megestrol-acetate] (10 µM), the morphology score in assay [1] is 0.21. Further, in assay [2], the SARS-CoV-2 infection rate is 100% (inactive).
On the same counts, the results for `CN1[C@@H]2CC[C@H]1C[C@@H](OC(=O)c1c[nH]c3ccccc13)C2` [tropisetron] (10 µM) are -0.0266 and 102% (inactive).
With `OC(c1cc(C(F)(F)F)nc2c(C(F)(F)F)cccc12)C1CCCCN1` (configuration not stated) [mefloquine] (0.833333 µM), the morphology score in assay [1] is -0.113. Besides, in assay [2], the SARS-CoV-2 infection rate was 112% (inactive).
On the same counts, the results for `Cc1c(Cn2c(C)nc3c(C(=O)O)cc(N4CCOCC4)cc32)cccc1C(F)(F)F` (0.833333 µM) are -0.135 and 118% (inactive).
In turn, `CC(C)(C)NC(=O)[C@@H](c1cccnc1)N(C(=O)c1ccco1)c1ccc(C(C)(C)C)cc1` (10 µM) had a morphology score in assay [1] of 0.333. Also, the SARS-CoV-2 infection rate in assay [2] is 83% (inactive).
The like results for `O=C(NO)c1ccc(O)c(O)c1` [didox] (10 µM) were, in that order, 0.0981 and 96% (inactive).
On the same counts, the results for `O=C(c1ccc(F)cc1)N1CCC[C@H](c2nc(-c3ccc(F)cc3)no2)C1` (10 µM) are 0.242 and 93.5% (inactive).
In turn, `C[C@]12CC/C(=N\OCCN)C[C@@H]1C(=O)C[C@@H]1[C@@H]2CC[C@]2(C)C(=O)CC[C@@H]12` [istaroxime] (0.833333 µM) returned a morphology score in assay [1] of 0.151. In addition, in assay [2], the SARS-CoV-2 infection rate was 102% (inactive).
In the case of `NCCCCCNCC12CC3CC(CC(C3)C1)C2` (10 µM), the morphology score in assay [1] came out at 0.229. For the same compound, the SARS-CoV-2 infection rate in assay [2] is 97.5% (inactive).
The like results for `Cc1cc(C)c(CNC(=O)c2cc(-c3ccc(CN4CCOCC4)cc3)cc3c2cnn3C2CCCC2)c(=O)[nH]1` (10 µM) were, in that order, -0.13 and 110% (inactive).
`CCOC(=S)SSC(=S)OCC` [dixanthogen] (10 µM) showed a morphology score in assay [1] of -0.0377. The SARS-CoV-2 infection rate in assay [2] is 106% (inactive).
With `CC(C)C[C@H](NC(=O)[C@H](CCc1ccccc1)NC(=O)CN1CCOCC1)C(=O)N[C@@H](Cc1ccccc1)C(=O)N[C@@H](CC(C)C)C(=O)[C@@]1(C)CO1` [carfilzomib] (0.833333 µM), the morphology score in assay [1] came to 0.00273. Moreover, the SARS-CoV-2 infection rate in assay [2] is 42% (active).
In the case of `CN1C(=O)C(F)=C[C@]2(C)[C@H]3CC[C@]4(C)[C@@H](C(=O)NCc5nc6cccnc6[nH]5)CC[C@H]4[C@@H]3CC[C@@H]12` (10 µM), in assay [1], the morphology score worked out at 0.0239. Also, the SARS-CoV-2 infection rate in assay [2] was 100% (inactive).
The like results for `c1ccc(C(NCCNC(c2ccccc2)c2ccccc2)c2ccccc2)cc1` (10 µM) were, in that order, 0.14 and 101% (inactive).
The like results for `CN1CCN(c2ncc(-c3cc(Cl)cc(Cl)c3Cl)c(N)n2)CC1` [sipatrigine] (10 µM) were, in that order, 0.204 and 82% (inactive).
`CC(C)NCCN(C(C)C)S(=O)(=O)c1ccc(Cl)cc1Cl` (10 µM) had a morphology score in assay [1] of -0.0999. In addition, in assay [2], the SARS-CoV-2 infection rate was 110% (inactive).
The like results for `C[C@@H]1C[C@H]2[C@@H]3C[C@H](F)C4=CC(=O)C=C[C@]4(C)[C@@]3(Cl)[C@@H](O)C[C@]2(C)[C@H]1C(=O)COC(=O)C(C)(C)C` [clocortolone-pivalate] (10 µM) were, in that order, 0.067 and 98% (inactive).
The like results for `CC(C)[C@H](CO)Nc1nc(Nc2ccc(C(=O)O)c(Cl)c2)c2ncn(C(C)C)c2n1` [purvalanol-B] (10 µM) were, in that order, -0.00736 and 101% (inactive).
Consider `COc1ccc(S(=O)(=O)Nc2cc(Cl)cc(Cl)c2OC)cc1N1CCNCC1` (10 µM), for which, in assay [1], the morphology score was determined as 0.132. For the same compound, the SARS-CoV-2 infection rate in assay [2] is 97.5% (inactive).
On the same counts, the results for `Cc1cccc(Nc2cc(Cl)nc(SCC(=O)O)n2)c1C` [pirinixic-acid] (10 µM) are 0.0216 and 108% (inactive).
As for `CCOc1ccc(Cc2nccc3cc(OCC)c(OCC)cc23)cc1OCC` [ethaverine] (10 µM), in assay [1], the morphology score came to 0.2. Besides, the SARS-CoV-2 infection rate in assay [2] was 100% (inactive).
In assay [1], `CCCC[C@@]1(C2CCCC2)Cc2cc(OCCCC(=O)O)c(Cl)c(Cl)c2C1=O` (10 µM) displayed a morphology score of -0.08. For the same compound, the SARS-CoV-2 infection rate in assay [2] was 92.5% (inactive).
The compound `O=C1O[C@H](CO)[C@@H](O)[C@H](O)[C@H]1O` [gluconolactone] (10 µM) showed a morphology score in assay [1] of 0.0736. Further, in assay [2], the SARS-CoV-2 infection rate is 98% (inactive).
The like results for `Cc1cc(S(=O)(=O)O)c2c(C)ccc(C(C)C)cc1-2` [sodium-gualenate] (10 µM) were, in that order, 0.0593 and 96.5% (inactive).
On the same counts, the results for `FC(F)(F)c1cc(CO[C@H]2CCCN[C@H]2c2ccccc2)cc(C(F)(F)F)c1` (10 µM) are 0.777 and 16% (active).
The like results for `CCN1C[C@]2(COC(=O)c3ccccc3N3C(=O)C[C@H](C)C3=O)CC[C@H](OC)[C@@]34[C@@H]5C[C@H]6[C@H](OC)[C@@H]5[C@](O)(C[C@@H]6OC)[C@](O)([C@@H](OC)[C@H]23)[C@@H]14` [methyllycaconitine] (10 µM) were, in that order, 0.00671 and 110% (inactive).
In assay [1], `COc1cccc2c1c(O)c(C(=O)N(C)c1ccc(C(F)(F)F)cc1)c(=O)n2C` [tasquinimod] (10 µM) registered a morphology score of 0.168. The SARS-CoV-2 infection rate in assay [2] is 92% (inactive).
The like results for `CCOC(=O)C1=C(COCCN)NC(C)=C(C(=O)OC)C1c1ccccc1Cl` (configuration not stated) [amlodipine] (10 µM) were, in that order, 0.697 and 47% (active).
The like results for `C[C@@H]1CN(c2c(F)c(F)c3c(=O)c(C(=O)O)cn(C4CC4)c3c2F)C[C@H](C)N1` [orbifloxacin] (10 µM) were, in that order, 0.149 and 96.5% (inactive).
`CS[C@H]1SC[C@H]2C(=O)N(C)[C@@H](C(C)C)C(=O)OC[C@@H](NC(=O)c3cnc4ccccc4n3)C(=O)N[C@@H](C)C(=O)N(C)[C@@H]1C(=O)N(C)[C@@H](C(C)C)C(=O)OC[C@@H](NC(=O)c1cnc3ccccc3n1)C(=O)N[C@@H](C)C(=O)N2C` [echinomycin] (0.833333 µM) had a morphology score in assay [1] of -0.0512. Further, in assay [2], the SARS-CoV-2 infection rate is 96% (inactive).
On the same counts, the results for `CS(=O)(=O)c1ccc([C@@H](O)[C@@H](CF)NC(=O)C(Cl)Cl)cc1` [florfenicol] (10 µM) are -0.00265 and 96.5% (inactive).
For `CCN1CCC[C@H]1CNC(=O)c1c(O)c(Cl)cc(Cl)c1OC` [raclopride] (10 µM), the morphology score in assay [1] came out at 0.124. For the same compound, the SARS-CoV-2 infection rate in assay [2] is 104% (inactive).
`CCN1CCN(Cc2ccc(-c3cc4c(N[C@H](C)c5ccccc5)ncnc4[nH]3)cc2)CC1` (10 µM) yielded a morphology score in assay [1] of -0.144. Further, the SARS-CoV-2 infection rate in assay [2] was 124% (inactive).
Compound `COc1ccc(C(C)(C)C)cc1CN[C@H]1C2CCN(CC2)[C@H]1C(c1ccccc1)c1ccccc1` [maropitant] (0.833333 µM) had a morphology score in assay [1] of 0.103. The SARS-CoV-2 infection rate in assay [2] was 104% (inactive).
Take `COc1cc(OC)nc(O[C@H](C(=O)O)C(OC)(c2ccccc2)c2ccccc2)n1` [darusentan] (10 µM): the morphology score in assay [1] was -0.0345. In addition, the SARS-CoV-2 infection rate in assay [2] is 116% (inactive).
The compound `C[n+]1ccc(C(=O)NCc2ccccc2)cc1` [enisamium-iodide] (10 µM) displayed a morphology score in assay [1] of 0.172. Also, the SARS-CoV-2 infection rate in assay [2] is 90% (inactive).
On the same counts, the results for `Fc1ccc([C@@H]2CCNC[C@H]2COc2ccc3c(c2)OCO3)cc1` [paroxetine] (10 µM) are -0.0761 and 117% (inactive).
On the same counts, the results for `Cc1cccc(OCC(O)CNC(C)(C)C)c1C` (configuration not stated) [xibenolol] (10 µM) are 0.0955 and 97.5% (inactive).
Take `O=C(OCCN1CCCCC1)c1c[nH]c2ccccc12` (10 µM): the morphology score in assay [1] was 0.0285. For the same compound, the SARS-CoV-2 infection rate in assay [2] was 102% (inactive).
`CC(C)NNC(=O)c1ccncc1` [iproniazid] (10 µM) registered a morphology score in assay [1] of 0.0745. Further, the SARS-CoV-2 infection rate in assay [2] was 108% (inactive).
On the same counts, the results for `O=C(O)[C@H](Cc1c[nH]c2ccccc12)N1C(=O)c2ccccc2C1=O` (10 µM) are -0.0791 and 115% (inactive).
In assay [1], `CN1CCN(C(c2ccccc2)c2ccc(Cl)cc2)CC1` (configuration not stated) [chlorcyclizine] (10 µM) gave a morphology score of 0.134. Moreover, in assay [2], the SARS-CoV-2 infection rate is 102% (inactive).
The like results for `CCCCCCc1ccc(O)cc1O.Nc1c2ccccc2nc2ccccc12` [acrisorcin] (0.833333 µM) were, in that order, 0.293 and 97% (inactive).
The like results for `Cc1onc(-c2c(Cl)cccc2Cl)c1C(=O)N[C@@H]1C(=O)N2[C@@H]1SC(C)(C)[C@@H]2C(=O)O` [dicloxacillin] (10 µM) were, in that order, 0.0315 and 115% (inactive).
In turn, `COc1ccc2cc1Oc1ccc(cc1)C[C@H]1c3c(cc4c(c3Oc3cc5c(cc3OC)CCN(C)[C@@H]5C2)OCO4)CCN1C` [cepharanthine] (10 µM) came in with a morphology score in assay [1] of 0.461. The SARS-CoV-2 infection rate in assay [2] was 77.5% (inactive).
The like results for `C#C[C@]1(OC(=O)CCCCCC)CC[C@H]2[C@@H]3CCC4=CC(=O)CC[C@@H]4[C@H]3CC[C@@]21C` [norethisterone-enanthate] (10 µM) were, in that order, 0.146 and 96.5% (inactive).
